Source: the supplement of paper PMC8253809

How the values were obtained:
Experiment in all cases: growth inhibition (% activity, log2 RLU normalised to DMSO / staurosporine); higher = more growth inhibition
Conditions in all cases: 33 µM
DIPGX29 = test system: DIPGX29 (H3.3 K27M diffuse intrinsic pontine glioma line)
How it was run: (§1)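 Cells (pHGG lines and H9-derived neural stem cells) were plated on Geltrex-coated 384-well plates and exposed to approved drugs at a single final concentration of about 33 μM, in triplicate, for 7 days at 37 °C, 5% CO2. Log2-transformed CellTiter-Glo luminescence was normalised per plate to % activity between solvent and positive control wells, and the growth-inhibition value is the median over replicates.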

DIPGX37 = test system: DIPGX37 (H3.3 K27M diffuse intrinsic pontine glioma line)
How it was run: as §1

DIPGX7 = test system: DIPGX7 (H3.3 K27M diffuse intrinsic pontine glioma line)
How it was run: as §1

DIPGX9 = test system: DIPGX9 (diffuse intrinsic pontine glioma line)
How it was run: as §1

HGGX39 = test system: HGGX39 (paediatric high-grade glioma line)
How it was run: as §1

HGGX6 = test system: HGGX6 (H3.3 G34R paediatric high-grade glioma line)
How it was run: as §1

HNSC = test system: HNSC
How it was run: as §1

SUDIPGIV = test system: SUDIPGIV (diffuse intrinsic pontine glioma line)
How it was run: as §1

SUDIPGVI = test system: SUDIPGVI (diffuse intrinsic pontine glioma line)
How it was run: as §1

SUDIPGXIII = test system: SUDIPGXIII (diffuse intrinsic pontine glioma line)
How it was run: as §1

| Compound | growth inhibition (DIPGX29) | growth inhibition (DIPGX37) | growth inhibition (DIPGX7) | growth inhibition (DIPGX9) | growth inhibition (HGGX39) | growth inhibition (HGGX6) | growth inhibition (HNSC) | growth inhibition (SUDIPGIV) | growth inhibition (SUDIPGVI) | growth inhibition (SUDIPGXIII) |
| --- | --- | --- | --- | --- | --- | --- | --- | --- | --- | --- |
| Cc1cc2c(cc1S(N)(=O)=O)S(=O)(=O)CCC2 | 0.849% | 2.86% | -0.717% | 1.06% | 0.974% | 0.857% | -0.336% | -0.262% | 2.41% | 1.65% |
| CCN(CC)CCOc1ccc(C(=C(Cl)c2ccccc2)c2ccccc2)cc1 | 26.6% | 11.7% | 45.2% | 12.3% | 36.3% | 28% | 63.5% | 32.8% | 1.14% | 0.221% |
| O=C1CCC(N2C(=O)c3ccccc3C2=O)C(=O)N1 (stereo not given) | -2.65% | -1.06% | -0.846% | -1.66% | -0.665% | -1.64% | -7.47% | -2.51% | -2.2% | -0.0477% |
| C[C@]12CC[C@@H]3c4ccc(O)cc4CC[C@H]3[C@@H]1CC[C@@H]2O | -1.16% | 1.54% | -0.611% | -0.154% | 0.663% | 2.45% | -4.69% | -0.561% | -3.66% | 1.49% |
| O=C(Oc1ccccc1C(=O)O)c1ccccc1O | -4.53% | -1.4% | 0.584% | -2.94% | -1.64% | -6.45% | 9.98% | -3.17% | -8.34% | -0.246% |
| CC(=O)Oc1ccccc1C(=O)O | 0.978% | 2.47% | 1.52% | 1.57% | 2.08% | 4% | 0.311% | -1.34% | 2.68% | -16% |
| CN1CCC[C@H]1c1cccnc1 | 0.174% | 0.939% | -1.09% | -1.61% | 2.08% | 0.579% | -0.787% | -0.338% | -0.198% | 1.09% |
| CN(C(=O)CN(CCO)CC(=O)N(C)C(C)(C)Cc1ccccc1)C(C)(C)Cc1ccccc1 | 11.3% | 3.37% | 29% | 4.47% | 9.74% | 2.56% | 53.1% | 3.05% | 6.12% | 10.4% |
| CCOC(=O)c1ncn2c1CN(C)C(=O)c1cc(F)ccc1-2 | 1.51% | 1.71% | 0.351% | 4.52% | 2.75% | 0.552% | 0.0947% | -1.75% | 2.57% | 2.26% |
| C[N+]1(C)CCC(=C(c2ccccc2)c2ccccc2)CC1 | 1.61% | 4.65% | 2.7% | 2.75% | 2.04% | -0.684% | 23.1% | 4.27% | 8.89% | 1.56% |
| Clc1ccc2c(c1)CCc1cccnc1C2=C1CCNCC1 | -4.02% | -0.355% | -2.28% | -0.408% | 0.308% | -1.66% | 0.109% | -0.876% | -0.303% | 0.814% |
| O=C(NCCN1CCOCC1)c1ccc(Cl)cc1 | 0.0777% | -0.588% | -0.129% | -0.472% | -0.0669% | -0.698% | -1.63% | -0.786% | -1.17% | 0.934% |
| N[C@@H]1CN(c2c(F)cc3c(=O)c(C(=O)O)cn([C@@H]4C[C@@H]4F)c3c2Cl)CC12CC2 | 1.84% | 4.34% | 1.79% | 0.793% | 3.53% | 0.649% | 0.64% | 0.64% | 3.9% | -3.35% |
| NCCc1c[nH]cn1 | -0.622% | 0.871% | -1.55% | 0.0733% | 1.84% | 3.55% | -2.23% | 0.269% | -0.51% | 22.9% |
| C[C@H]1C[C@H]2[C@@H]3CCC4=CC(=O)C=C[C@]4(C)[C@H]3C(=O)C[C@]2(C)[C@@]1(O)C(=O)CO | -1.49% | -0.985% | 2.72% | -1.67% | -0.401% | -2.95% | -1.41% | 0.457% | -9.81% | 0.862% |
| [O-][n+]1cccc(CO)c1 | -0.666% | 1.68% | -0.893% | -0.317% | 0.747% | 0.543% | -0.142% | -0.682% | -0.214% | 2.91% |
| CC(=O)O[C@]1(C(C)=O)CC[C@H]2[C@@H]3C[C@H](C)C4=CC(=O)C=C[C@]4(C)[C@@]3(F)[C@@H](O)C[C@@]21C | 1.69% | 3.28% | 0.393% | 5.69% | 4.16% | -1.08% | 0.0126% | -1.42% | 3.88% | 1.16% |
| Cc1nnc(C(=O)NC(C)(C)c2nc(C(=O)NCc3ccc(F)cc3)c(O)c(=O)n2C)o1 | 1.77% | -0.226% | 2.62% | 2.15% | 2.25% | -0.564% | 4.29% | -0.0786% | 2.47% | 0.152% |
| CC[C@]1(O)C[C@H]2CN(CCc3c([nH]c4ccccc34)[C@@](C(=O)OC)(c3cc4c(cc3OC)N(C=O)[C@H]3[C@@](O)(C(=O)OC)[C@H](OC(C)=O)[C@]5(CC)C=CCN6CC[C@]43[C@@H]65)C2)C1 | 23.4% | 12.5% | 15.1% | 22.7% | 21.3% | 17.5% | 60.5% | 35.7% | 38.9% | 30.9% |
| O=C1c2c(O)ccc(O)c2C(=O)c2c(NCCNCCO)ccc(NCCNCCO)c21 | 62.2% | 58.9% | 59.1% | 55.9% | 61.6% | 59% | 62.7% | 59.9% | 35.8% | 39.8% |
| CNC(=C[N+](=O)[O-])NCCSCc1csc(CN(C)C)n1 | -0.765% | -2.32% | -0.581% | 0.0593% | 0.382% | 0.506% | -0.992% | -0.124% | 0.207% | 0.421% |
| CC(C)(O/N=C(\C(=O)N[C@@H]1C(=O)N2C(C(=O)[O-])=C(C[n+]3ccccc3)CS[C@H]12)c1csc(N)n1)C(=O)O | -0.082% | 3.29% | 2.31% | 0.416% | 1.23% | -0.0518% | 1.13% | -0.671% | 2.58% | 0.376% |
